Rows were chosen to be rich in hits. Some 27% of all compounds tested hit in one or more screens of this group.
CYP2C9 inh: human CYP2C9 inhibition; P11712; CYP2C9 Supersomes, luciferin-H conversion, luminescence; inhibition, % at 5 µM; hit rate 20% among 96,000; AID 777;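 active means blocking of liver enzyme CYP2C9 beyond about 50% at 5 µM, limit read from the data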
sEH act: soluble epoxide hydrolase (human) activation | activation, % at 2 µM | P34913 | hit rate 0.04% among 91,000 | purified human sEH enzymatic activity, activator screen; in the data active means activation above about 37%
Target sequence (P34913 whole entry, looked up): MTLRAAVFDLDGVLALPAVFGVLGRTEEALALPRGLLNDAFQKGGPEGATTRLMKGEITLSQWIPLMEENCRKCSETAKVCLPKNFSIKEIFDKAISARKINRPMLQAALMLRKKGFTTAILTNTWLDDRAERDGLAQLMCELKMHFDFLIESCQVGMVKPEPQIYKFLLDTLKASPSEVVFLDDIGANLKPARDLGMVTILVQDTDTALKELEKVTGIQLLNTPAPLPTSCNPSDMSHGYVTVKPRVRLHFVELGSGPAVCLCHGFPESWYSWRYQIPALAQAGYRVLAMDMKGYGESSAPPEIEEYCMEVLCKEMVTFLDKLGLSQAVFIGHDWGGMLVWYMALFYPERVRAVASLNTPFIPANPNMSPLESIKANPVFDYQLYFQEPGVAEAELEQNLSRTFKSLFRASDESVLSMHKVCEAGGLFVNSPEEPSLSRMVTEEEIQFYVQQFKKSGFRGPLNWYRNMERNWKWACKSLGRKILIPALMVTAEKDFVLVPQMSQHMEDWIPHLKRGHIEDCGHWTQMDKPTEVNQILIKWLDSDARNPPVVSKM
CYP2C19 act: increases human CYP2C19 enzyme activity; P33261; recombinant CYP2C19, luciferin-H EGE luminescence; stronger effect = higher value; 0 = fully inhibited enzyme, 1 = untreated enzyme; activation factor at 5 µM; 96,000 tested, under 10 active; AID 1025;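 active means activation factor of at least 2 at 5 µM in the primary screen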
CYP2C9 activ: increases human cytochrome P450 2C9 activity; P11712; recombinant CYP2C9, luciferin-H conversion, luminescence; stronger effect = higher value; factor 1 = untreated enzyme, 0 = blocked; activation factor at 5 µM; hit rate 1.4% among 96,000; AID 1024;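 active means activation factor of 2 or more for CYP2C9 at a 5 µM dose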
sEH inh: soluble epoxide hydrolase (human) inhibition | P34913 | inhibition, % at 2 µM | hit rate 0.34% among 91,000 | recombinant human sEH enzymatic activity assay; in the data active means inhibition above about 80%
CYP2C19 inh: inhibitors of human CYP2C19; CYP2C19 Supersomes, luciferin-H EGE luminescence, 30 min; inhibition, % at 5 µM; hit rate 21% among 96,000; AID 778;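 active means CYP2C19 inhibition above a set limit at 5 µM in the primary screen, cut at about 50% in these data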
Large screens that a line does not name were inactive.

CSc1nc2cc(Cl)ccc2s1	none
CC1=C(C(=O)NCCN2CCOCC2)C2(CCC(C)CC2)OC1=O (stereo not drawn)	none (no result: sEH act, sEH inh)
COc1ccc(OC)c(S(=O)(=O)N2c3cc(F)ccc3CCC2C)c1 (stereo not drawn)	CYP2C9 inh 60.8, CYP2C19 inh 87.8
COc1ccc(CCNC(=S)Nc2ccccc2C)cc1	none
COc1ccccc1-c1cc(C(=O)N2CCN(c3ccc(F)cc3)CC2)no1	none
Clc1ccccc1C1SCC2Nc3ccccc3CN21 (stereo not drawn)	CYP2C9 inh 53, CYP2C19 inh 87
Cc1ccc2c(c1)C(c1ccc(F)cc1)N(C(=O)C1CC1)CC(=O)N2 (stereo not drawn)	none
Cn1c(C(=O)NCCc2c[nH]c3ccccc23)cc2sccc21	CYP2C19 inh 54
O=C(CSc1ncnc2c1nnn2Cc1ccccc1F)N1CCN(c2ccccc2)CC1	none (no result: CYP2C9 inh, CYP2C19 act, CYP2C9 activ, CYP2C19 inh)
CCOc1ccc(Cl)cc1S(=O)(=O)N1CCN(c2ccc(F)cc2)CC1	CYP2C9 activ 2.4, CYP2C19 inh 100
CC1=C(C(=O)Nc2ccccc2C)C(c2ccc(C)o2)C2=C(CCCC2=O)N1 (stereo not drawn)	CYP2C9 inh 57, CYP2C19 inh 69 (no result: sEH act, sEH inh)
CCN(CC)S(=O)(=O)c1ccc(NC(=O)CN(c2ccc(OC)cc2OC)S(C)(=O)=O)cc1	CYP2C9 inh 100, CYP2C19 inh 86
Cc1ccc(S(=O)(=O)N/N=C/c2ccc(OC3CSC3)cc2)cc1	none
CCN1C=C(Cc2cccs2)C2=C(C1)C(c1cccs1)C(C#N)=C(N)O2 (stereo not drawn)	CYP2C9 inh 56
CC1CCCN(C(=O)c2ccncc2)C1 (stereo not drawn)	CYP2C19 inh 82
CCOC(=O)CSc1nc2cc(C(=O)OC)ccc2c(=O)n1CCN1CCOCC1	CYP2C19 inh 69
Cc1ccc(NC(=O)N2CCN(Cc3ccc4c(c3)OCO4)CC2)cc1	CYP2C9 inh 81
CCOC(=O)NC(=O)COC(=O)Cc1cc(OC)c(OC)c(OC)c1	none
O=C(c1ccc(CN2CCOCC2)cc1)N1CCC(Cc2ccccc2)CC1	CYP2C9 inh 70.6, CYP2C19 inh 66.0 (no result: sEH act, sEH inh)
c1c2c(cc3sc(N4CCOCC4)nc13)OCO2	none
O=C(CCn1c(=O)sc2ccccc21)NCCN1CCOCC1	none (no result: CYP2C9 inh, CYP2C19 act, CYP2C9 activ, CYP2C19 inh)
Oc1ccc(Br)cc1-c1nc2cnccn2c1NC1CCCCC1	CYP2C9 inh 90.8, CYP2C19 inh 76.9
O=C(NC1CC2CCCC(C1)N2Cc1cccs1)N1CCOCC1 (stereo not drawn)	none
CCOC(=O)C1CCCN(Cc2nc(N)nc(Nc3ccc(Cl)cc3)n2)C1 (stereo not drawn)	CYP2C9 inh 67, CYP2C19 inh 63
COC(=O)CCCNS(=O)(=O)c1ccc2ccccc2c1	none (no result: CYP2C9 inh, CYP2C19 act, CYP2C9 activ, CYP2C19 inh)
COc1ccc(NC(=S)Nc2ccc(F)cc2)c(OC)c1	none (no result: CYP2C9 inh, CYP2C19 act, CYP2C9 activ, CYP2C19 inh)
COc1ccc2c(CSc3nc4nc(C)cc(C)n4n3)cc(=O)oc2c1	CYP2C9 inh 85, CYP2C19 inh 72
O=[N+]([O-])c1ccc2c(c1)C(N1CCOCC1)/C(=C/COc1ccc(Cl)cc1Cl)O2 (stereo not drawn)	CYP2C9 inh 77
Cc1cccc(NC(=O)CSc2nc3ccc(N4C(=O)c5ccccc5C4=O)cc3s2)c1C	CYP2C9 inh 70
O=C(c1cc2c(ccc3ccccc32)oc1=O)N1CCN(CCO)CC1	none (no result: CYP2C9 inh, CYP2C19 act, CYP2C9 activ, CYP2C19 inh)
O=C(NCCCO)C12CC3CC(CC(C3)C1)C2	none (no result: CYP2C9 inh, CYP2C19 act, CYP2C9 activ, CYP2C19 inh)
CC(OC(=O)c1cccs1)C(=O)NCC1CCCO1 (stereo not drawn)	CYP2C19 inh 50.9 (no result: sEH act, sEH inh)
O=C(OCc1ccc(F)cc1Cl)c1ccccn1	CYP2C19 inh 80
CCCOc1ccc(S(=O)(=O)NCc2ccc(OC)cc2)cc1	CYP2C19 inh 58.1
CC(C)n1c(N2CCN(C(=O)Nc3ccccc3)CC2)nc2ccccc21	CYP2C9 inh 52
O=C(NCc1cccnc1)/C(=C/c1ccc(-c2cccc(C(F)(F)F)c2)o1)NC(=O)c1ccccc1	none
COc1ccc(OCCOC(=O)Nc2ccccc2)cc1	CYP2C19 inh 82
Cc1cc(OCc2nn[nH]n2)c2c(C)c(CC(=O)O)c(=O)oc2c1	none
O=C(COC(=O)c1ccco1)Nc1ccc(Br)cc1	none
CC(C)C[C@H](NC(=O)OC(C)(C)C)C(=O)N/N=C/c1ccc2nccnc2c1	none
Cc1ccc(Cl)cc1NC(=O)COC(=O)C1CCCC1	CYP2C19 inh 96 (no result: sEH act, sEH inh)
Cn1c(Sc2nc3ccccc3n2C)nc2ccccc21	CYP2C9 inh 53, CYP2C19 inh 95
Cc1cc(C)c(C#N)c(SCC(=O)c2cccs2)n1	CYP2C9 inh 62, CYP2C19 inh 96
CC(=O)NCCc1ccc(S(=O)(=O)NCc2ccc3c(c2)OCO3)cc1	CYP2C19 inh 61
COc1cc2c(cc1NC(=O)COC(=O)C1CC(=O)N(Cc3ccco3)C1)oc1ccccc12 (stereo not drawn)	CYP2C9 inh 59
CC1CCCCN1C(=O)CSc1nnc(-c2ccc(Cl)s2)o1 (stereo not drawn)	CYP2C9 inh 56, CYP2C19 inh 95
CC(C)(C)OC(=O)NNC1CC(=O)N(c2ccccc2F)C1=O (stereo not drawn)	none
Clc1ccc(CSc2ncn[nH]2)cc1	none
Cc1ccc(-c2noc(CN(C(=O)c3cccc(Br)c3)C(C)C)n2)cc1	CYP2C9 inh 87, CYP2C19 inh 82
C=CCn1c(COc2ccccc2)nnc1SCC(=O)N/N=C/c1ccc(C)cc1	none
O=C(c1ccc(O)cc1)c1ccc(Cl)cc1	none
N#Cc1nc(COc2ccc(F)cc2)oc1NCCN1CCOCC1	none
COc1ccc(N2C(=O)CCC2(C#N)c2ccc(OC)cc2)cc1 (stereo not drawn)	CYP2C19 inh 66
COC(=O)CSC1=C(C#N)C(c2cccc(F)c2)CC(=O)N1 (stereo not drawn)	none
Cc1cccc(NC(=O)CC2Nc3cccc4cccc(c34)NC2=O)c1 (stereo not drawn)	none
COc1ccc(OC)c(S(=O)(=O)N(C)CC(=O)N2CCc3ccccc3C2)c1	CYP2C9 inh 80, CYP2C19 inh 68
CCC(C)NS(=O)(=O)c1ccc(OCC(=O)NCc2ccco2)cc1 (stereo not drawn)	none
O=C(c1ccc(Cl)cc1)N1CCC(O)(CSc2ccccc2)CC1	CYP2C19 inh 54 (no result: sEH act, sEH inh)
Cc1ccc(-n2c(=O)cc(NCc3cccnc3)[nH]c2=O)cc1	none
C=CCn1c(COc2ccc(CC)cc2)nnc1SC/C(O)=C(\C#N)c1nc2ccccc2[nH]1	none
Cn1c(=O)cc(SCC(=O)N2CCN(c3ccccn3)CC2)c2ccccc21	CYP2C9 inh 62 (no result: sEH act, sEH inh)
CCOC(=O)c1c(NC(=O)CSc2nnc(-c3cccnc3)n2Cc2ccco2)sc(C)c1C	CYP2C9 inh 66

Screening data deposited in PubChem BioAssay by several laboratories.
